Among the data in the OligoGym collection are sensor-assay potency score (higher = more potent) values, retold here.
Further: reference of the scale not given here.

One test addresses CXCL1. Description: pooled miR-30 sensor sort-seq; sequence = guide strand. As to conditions: shRNA.
With TTCACGTTCACACTTTGGATGT, the sensor-assay potency score (higher = more potent) is -1.04.

Turning to TGATTTTCTTAACTATGGGGGA, the sensor-assay potency score (higher = more potent) was -0.639.

As to TTCGATGATTTTCTTAACTATG, the sensor-assay potency score (higher = more potent) was -1.26. TGAGGCAAGCTTTCCGCCCATT: the sensor-assay potency score (higher = more potent) was -1.55.

As to ACACTTTGGATGTTCTTGGGGT, the sensor-assay potency score (higher = more potent) is -0.0598.

For TAACTATGGGGGATGCAGGATT, the sensor-assay potency score (higher = more potent) was -1.31.

The target in a further test is CXCL3. Described as above. As to conditions: shRNA.
TTGTTCAGTATCTTTTCGATGA: the sensor-assay potency score (higher = more potent) was -0.149. Same read-out and setting: then TGCAGTGTCTGCAAGCACTGGC, with 0.137; and TAAATAATCAGGACTGAGCTAT, with -0.218; and ATGATTTTCTGAACCATGGGGG, with -0.165. TAGTCAAACACATTAAGTCCTT: the sensor-assay potency score (higher = more potent) was -0.625. As to TGAGACAAGCTTTCTTCCCATT, the sensor-assay potency score (higher = more potent) is -1.23. Turning to TTTCTTCCCATTCTTGAGTGTG, the sensor-assay potency score (higher = more potent) is -0.403. In the case of TACATAAATAAGTAGAACCCTC, the sensor-assay potency score (higher = more potent) was -0.724.

Turning to TTCGATGATTTTCTGAACCATG, the sensor-assay potency score (higher = more potent) is -0.954. Take TAAATAAGTAGAACCCTCGTAA: the sensor-assay potency score (higher = more potent) was -0.0177. Same read-out and setting: the same measure for TTGAGACAAGCTTTCTTCCCAT: 0.654; for TTTGATGAAACACACTCACATC: -1.05.

A further test has as its target CXorf40A. Described as above. The settings on record: shRNA.
With TACAGCTTGATTTTCTAGTTCC, the sensor-assay potency score (higher = more potent) is 0.219. Consider TTCAGGTTGGTCAGTACAGCTT, for which the sensor-assay potency score (higher = more potent) was -0.578.

For the sequence TCAGTACAGCTTGATTTTCTAG, the sensor-assay potency score (higher = more potent) is -0.864. As for TCAGGTTGGTCAGTACAGCTTG, the sensor-assay potency score (higher = more potent) is 0.439.

Turning to TCCACCAGCAGCTCCCGCCAGG, the sensor-assay potency score (higher = more potent) is -1.9. On the same count and under the same terms, the same measure for TTGGTCAGTACAGCTTGATTTT: -1.4.

Another test has as its target CXorf41. Described as above. As to conditions: shRNA.
The sequence TATCATCATATTCTGCTCCTTC displayed a sensor-assay potency score (higher = more potent) of 0.467. On to TATATCTTCAGTTCCCACCTGC, for which the sensor-assay potency score (higher = more potent) worked out at 0.748.

Take TTATCAACAGCTTCTTCTGAGG: the sensor-assay potency score (higher = more potent) is -1.2. For the sequence TTCAATTATGTAATTGACCATG, the sensor-assay potency score (higher = more potent) was -1.17. Consider TTCTTCAGGATTAAGTAGCTTA, for which the sensor-assay potency score (higher = more potent) was found to be 0.137. As for TAACATCCCACATATCATCATA, the sensor-assay potency score (higher = more potent) is -1.24. Regarding TTAGCCACTAGTTCACTGCAAC, the sensor-assay potency score (higher = more potent) is -0.799. Regarding TAACTCTCTTTTCATAGTCATA, the sensor-assay potency score (higher = more potent) is -1.66. TTGAGCTCTTCTATTTGGGGTG had a sensor-assay potency score (higher = more potent) of 0.00833. Same read-out and setting: then TAACTGAAGAAACACTCTCAAA, with -1.54.

For TAGTTCACTGCAACAACCTGTT, the sensor-assay potency score (higher = more potent) is -0.276. TTTATTACCTGTATATTCCAGA registered a sensor-assay potency score (higher = more potent) of 0.269.

The target in the next test is CXorf56. The description is as above. As to conditions: shRNA.
With TTGCCCATGTCTTTGGTCCGTT, the sensor-assay potency score (higher = more potent) was -0.538.

TTGGTCATCATCACCTTCTTAG: the sensor-assay potency score (higher = more potent) was -0.419. The same measure, in the same setting: then TTCATTTTCGCTTTCTTGGCTT, with 0.484. For the sequence ATATGAGTCAGCAACTTCCCTA, the sensor-assay potency score (higher = more potent) is -0.79.
